Experimental data: paper PMC7862700, “An all-to-all approach to the identification of sequence-specific readers for epigenetic DNA modifications on cytosine”

Assays:
Assay in all cases: DAPPL (digital affinity profiling via proximity ligation, sequencing); 10 mM Tris-HCl pH 7.5, 50 mM NaCl, 1 mM DTT, 4% glycerol, room temperature, 30 min; GST-TFs on glutathione beads, 16-mer random dsDNA library, 0.1% formaldehyde crosslink after washing; high values mean tight binding
FEV = molecular target: T1, FEV (Homo sapiens, UniProt Q99581 1-238); conditions: protein: recombinant; tags: N-terminal GST; dsDNA, one strand shown
T1 sequence: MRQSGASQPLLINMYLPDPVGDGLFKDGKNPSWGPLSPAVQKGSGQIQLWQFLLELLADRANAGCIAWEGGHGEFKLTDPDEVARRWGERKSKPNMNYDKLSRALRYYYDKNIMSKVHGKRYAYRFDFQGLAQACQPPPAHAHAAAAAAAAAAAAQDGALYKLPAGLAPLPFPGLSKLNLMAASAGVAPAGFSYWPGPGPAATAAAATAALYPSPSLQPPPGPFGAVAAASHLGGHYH
Outline: (§1)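 A tag-only sample was pooled with DNA-barcoded human transcription factors that had been expressed in yeast as GST fusions and captured on glutathione beads. The pools were incubated for 30 min at room temperature with 200 nmole of a random double-stranded 16-mer DNA library in Tris/NaCl/DTT/glycerol buffer, then washed, crosslinked with 0.1% formaldehyde, proximity-ligated (BsaI/T4 ligase, 1 h, 37 °C), PCR-amplified and sequenced on an Illumina NextSeq500. Binding signal is each hexamer's read frequency for a factor divided by its frequency for the tag-only sample.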

ETV5 = ETV5 (Homo sapiens, UniProt P41161 1-510); conditions: protein: recombinant; tags: N-terminal GST; dsDNA, one strand shown
Outline: as §1

HSF1 = HSF1 (Homo sapiens, UniProt Q00613 1-529); conditions: protein: recombinant; tags: N-terminal GST; chain copies: 3; dsDNA, one strand shown
Outline: as §1

SPIC = molecular target: T2, SPIC (Homo sapiens, UniProt Q8N5J4 1-248); conditions: protein: recombinant; tags: N-terminal GST; dsDNA, one strand shown
T2 sequence: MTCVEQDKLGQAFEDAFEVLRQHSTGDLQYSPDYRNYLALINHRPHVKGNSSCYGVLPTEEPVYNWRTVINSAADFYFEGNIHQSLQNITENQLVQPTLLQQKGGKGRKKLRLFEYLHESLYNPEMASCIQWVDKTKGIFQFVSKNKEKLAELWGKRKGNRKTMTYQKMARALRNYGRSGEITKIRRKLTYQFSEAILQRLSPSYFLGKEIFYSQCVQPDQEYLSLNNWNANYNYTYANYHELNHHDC
Outline: as §1

ELF4 = ELF4 (Homo sapiens, UniProt Q99607 1-663); conditions: protein: recombinant; tags: N-terminal GST; dsDNA, one strand shown
Outline: as §1

ELK4 = molecular target: T3, ELK4 (Homo sapiens, UniProt P28324-2 1-405); conditions: protein: recombinant; tags: N-terminal GST; dsDNA, one strand shown
T3 sequence: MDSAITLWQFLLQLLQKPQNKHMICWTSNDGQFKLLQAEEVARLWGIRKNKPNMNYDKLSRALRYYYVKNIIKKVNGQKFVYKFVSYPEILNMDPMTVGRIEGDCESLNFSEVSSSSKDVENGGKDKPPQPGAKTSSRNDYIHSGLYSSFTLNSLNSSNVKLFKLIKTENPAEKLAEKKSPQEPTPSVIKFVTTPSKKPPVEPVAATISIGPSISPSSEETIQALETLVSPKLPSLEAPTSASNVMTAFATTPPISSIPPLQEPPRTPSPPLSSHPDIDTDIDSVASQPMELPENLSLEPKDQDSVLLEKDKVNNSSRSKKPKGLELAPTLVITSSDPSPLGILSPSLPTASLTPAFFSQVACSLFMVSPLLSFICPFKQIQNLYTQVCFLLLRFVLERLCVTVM
Outline: as §1

ETV2 = molecular target: T4, ETV2 (Homo sapiens, UniProt O00321 1-342); conditions: protein: recombinant; tags: N-terminal GST; dsDNA, one strand shown
T4 sequence: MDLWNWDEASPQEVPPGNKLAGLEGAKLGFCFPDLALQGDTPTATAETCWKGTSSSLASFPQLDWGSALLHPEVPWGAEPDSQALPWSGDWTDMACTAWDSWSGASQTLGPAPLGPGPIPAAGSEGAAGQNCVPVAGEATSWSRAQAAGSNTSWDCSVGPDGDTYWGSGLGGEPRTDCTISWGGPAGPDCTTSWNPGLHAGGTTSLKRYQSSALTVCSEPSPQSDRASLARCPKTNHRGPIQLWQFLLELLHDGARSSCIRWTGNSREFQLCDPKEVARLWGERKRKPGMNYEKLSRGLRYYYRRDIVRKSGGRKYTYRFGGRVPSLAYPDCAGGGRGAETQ
Outline: as §1

ELF3 = molecular target: T5, ELF3 (Homo sapiens, UniProt P78545 1-371); conditions: protein: recombinant; tags: N-terminal GST; dsDNA, one strand shown
T5 sequence: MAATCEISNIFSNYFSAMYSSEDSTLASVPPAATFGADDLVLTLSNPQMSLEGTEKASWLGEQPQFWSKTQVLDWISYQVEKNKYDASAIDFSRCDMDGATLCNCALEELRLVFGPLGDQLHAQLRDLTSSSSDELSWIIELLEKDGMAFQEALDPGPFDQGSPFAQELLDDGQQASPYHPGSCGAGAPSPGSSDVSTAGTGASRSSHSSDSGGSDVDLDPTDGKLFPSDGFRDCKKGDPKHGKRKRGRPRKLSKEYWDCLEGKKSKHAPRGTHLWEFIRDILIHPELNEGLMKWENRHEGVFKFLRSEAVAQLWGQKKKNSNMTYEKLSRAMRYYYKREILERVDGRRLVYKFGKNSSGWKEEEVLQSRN
Outline: as §1

CRX = CRX (Homo sapiens, UniProt O43186 1-299); conditions: protein: recombinant; tags: N-terminal GST; dsDNA, one strand shown
Outline: as §1

ETV1 = ETV1 (Homo sapiens, UniProt P50549 1-477); conditions: protein: recombinant; tags: N-terminal GST; dsDNA, one strand shown
Outline: as §1

ERF = molecular target: T6, ERF (Homo sapiens, UniProt P50548 1-548); conditions: protein: recombinant; tags: N-terminal GST; dsDNA, one strand shown
T6 sequence: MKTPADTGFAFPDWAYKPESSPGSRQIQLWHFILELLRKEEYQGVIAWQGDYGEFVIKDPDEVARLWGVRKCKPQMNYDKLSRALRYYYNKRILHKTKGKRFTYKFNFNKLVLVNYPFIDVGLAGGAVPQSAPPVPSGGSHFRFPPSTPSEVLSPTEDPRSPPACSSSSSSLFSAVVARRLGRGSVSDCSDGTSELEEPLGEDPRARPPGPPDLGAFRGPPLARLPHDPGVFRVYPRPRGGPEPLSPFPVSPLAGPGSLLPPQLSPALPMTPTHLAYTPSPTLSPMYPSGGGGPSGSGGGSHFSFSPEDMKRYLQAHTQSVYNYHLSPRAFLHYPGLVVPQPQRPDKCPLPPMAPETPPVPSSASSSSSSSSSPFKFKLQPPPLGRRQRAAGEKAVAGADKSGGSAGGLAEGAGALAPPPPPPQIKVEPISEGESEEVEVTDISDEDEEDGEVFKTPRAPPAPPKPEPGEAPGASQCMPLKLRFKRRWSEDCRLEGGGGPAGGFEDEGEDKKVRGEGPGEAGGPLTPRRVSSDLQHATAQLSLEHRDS
Outline: as §1

ETV3L = molecular target: T7, ETV3L (Homo sapiens, UniProt Q6ZN32 1-361); conditions: protein: recombinant; tags: N-terminal GST; dsDNA, one strand shown
T7 sequence: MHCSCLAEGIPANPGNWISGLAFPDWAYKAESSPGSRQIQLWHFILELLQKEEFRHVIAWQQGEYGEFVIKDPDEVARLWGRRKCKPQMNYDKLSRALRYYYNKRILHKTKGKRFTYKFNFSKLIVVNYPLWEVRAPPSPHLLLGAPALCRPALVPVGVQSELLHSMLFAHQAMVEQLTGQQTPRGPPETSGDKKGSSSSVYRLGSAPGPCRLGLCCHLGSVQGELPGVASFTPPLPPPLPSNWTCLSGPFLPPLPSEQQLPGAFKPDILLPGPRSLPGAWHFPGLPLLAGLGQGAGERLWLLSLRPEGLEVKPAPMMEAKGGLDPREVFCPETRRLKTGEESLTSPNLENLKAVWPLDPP
Outline: as §1

ETS2 = molecular target: T8, ETS2 (Homo sapiens, UniProt P15036 1-469); conditions: protein: recombinant; tags: N-terminal GST; dsDNA, one strand shown
T8 sequence: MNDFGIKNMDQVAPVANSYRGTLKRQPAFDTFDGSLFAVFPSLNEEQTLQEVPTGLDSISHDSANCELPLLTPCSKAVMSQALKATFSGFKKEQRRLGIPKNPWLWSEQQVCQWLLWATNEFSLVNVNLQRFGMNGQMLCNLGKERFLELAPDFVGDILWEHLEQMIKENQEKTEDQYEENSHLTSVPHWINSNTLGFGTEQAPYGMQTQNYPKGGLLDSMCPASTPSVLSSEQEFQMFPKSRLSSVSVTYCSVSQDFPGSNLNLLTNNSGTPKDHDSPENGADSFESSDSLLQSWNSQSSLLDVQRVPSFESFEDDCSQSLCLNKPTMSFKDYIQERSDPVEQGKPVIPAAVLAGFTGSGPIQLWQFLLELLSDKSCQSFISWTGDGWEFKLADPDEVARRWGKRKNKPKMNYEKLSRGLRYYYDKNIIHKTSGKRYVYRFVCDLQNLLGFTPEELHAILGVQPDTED
Outline: as §1

SPDEF = molecular target: T9, SPDEF (Homo sapiens, UniProt O95238 1-335); conditions: protein: recombinant; tags: N-terminal GST; dsDNA, one strand shown
T9 sequence: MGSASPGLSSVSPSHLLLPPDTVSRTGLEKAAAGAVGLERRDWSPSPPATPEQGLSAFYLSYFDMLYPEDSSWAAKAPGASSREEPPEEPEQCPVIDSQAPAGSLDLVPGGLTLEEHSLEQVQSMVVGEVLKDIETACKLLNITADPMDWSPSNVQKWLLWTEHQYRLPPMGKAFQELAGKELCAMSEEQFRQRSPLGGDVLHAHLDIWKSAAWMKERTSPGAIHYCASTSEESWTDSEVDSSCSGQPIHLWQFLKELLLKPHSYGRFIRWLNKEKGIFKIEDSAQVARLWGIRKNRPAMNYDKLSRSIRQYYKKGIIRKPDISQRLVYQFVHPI
Outline: as §1

ETV7 = molecular target: T10, ETV7 (Homo sapiens, UniProt Q9Y603 1-341); conditions: protein: recombinant; tags: N-terminal GST; dsDNA, one strand shown
T10 sequence: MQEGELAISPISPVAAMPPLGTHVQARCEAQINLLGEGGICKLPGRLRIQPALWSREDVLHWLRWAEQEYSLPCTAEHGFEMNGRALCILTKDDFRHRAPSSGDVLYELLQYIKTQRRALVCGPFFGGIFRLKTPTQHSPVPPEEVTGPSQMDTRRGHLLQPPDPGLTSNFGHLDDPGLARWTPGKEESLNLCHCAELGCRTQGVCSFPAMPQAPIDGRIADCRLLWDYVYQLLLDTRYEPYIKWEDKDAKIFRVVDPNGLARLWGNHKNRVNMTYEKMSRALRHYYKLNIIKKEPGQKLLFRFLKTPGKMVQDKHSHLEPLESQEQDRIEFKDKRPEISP
Outline: as §1

ELF5 = molecular target: T11, ELF5 (Homo sapiens, UniProt Q9UKW6-2 1-255); conditions: protein: recombinant; tags: N-terminal GST; dsDNA, one strand shown
T11 sequence: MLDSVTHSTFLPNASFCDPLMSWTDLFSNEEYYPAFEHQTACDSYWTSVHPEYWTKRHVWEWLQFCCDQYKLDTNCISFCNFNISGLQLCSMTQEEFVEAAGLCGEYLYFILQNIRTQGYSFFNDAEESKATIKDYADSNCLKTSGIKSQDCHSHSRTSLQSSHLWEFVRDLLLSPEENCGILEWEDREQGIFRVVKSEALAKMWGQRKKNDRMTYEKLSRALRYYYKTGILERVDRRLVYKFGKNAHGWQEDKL
Outline: as §1

ETV3 = molecular target: T12, ETV3 (Homo sapiens, UniProt P41162-2 1-143); conditions: protein: recombinant; tags: N-terminal GST; dsDNA, one strand shown
T12 sequence: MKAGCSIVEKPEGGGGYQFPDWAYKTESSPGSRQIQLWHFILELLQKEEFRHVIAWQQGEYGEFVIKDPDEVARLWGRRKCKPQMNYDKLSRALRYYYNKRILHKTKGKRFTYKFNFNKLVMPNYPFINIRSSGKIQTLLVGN
Outline: as §1

ETV6 = ETV6 (Homo sapiens, UniProt P41212 1-452); conditions: protein: recombinant; tags: N-terminal GST; dsDNA, one strand shown
Outline: as §1

Chain of CRX (O43186 whole entry): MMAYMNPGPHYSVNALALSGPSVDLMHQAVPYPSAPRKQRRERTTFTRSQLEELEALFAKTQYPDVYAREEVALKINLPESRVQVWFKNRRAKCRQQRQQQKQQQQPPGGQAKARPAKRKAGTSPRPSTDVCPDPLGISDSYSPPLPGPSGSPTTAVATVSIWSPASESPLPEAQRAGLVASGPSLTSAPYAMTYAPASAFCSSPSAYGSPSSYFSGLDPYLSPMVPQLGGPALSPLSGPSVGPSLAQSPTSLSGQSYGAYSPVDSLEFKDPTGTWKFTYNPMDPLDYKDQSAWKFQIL
Chain of ETV1 (P50549 whole entry): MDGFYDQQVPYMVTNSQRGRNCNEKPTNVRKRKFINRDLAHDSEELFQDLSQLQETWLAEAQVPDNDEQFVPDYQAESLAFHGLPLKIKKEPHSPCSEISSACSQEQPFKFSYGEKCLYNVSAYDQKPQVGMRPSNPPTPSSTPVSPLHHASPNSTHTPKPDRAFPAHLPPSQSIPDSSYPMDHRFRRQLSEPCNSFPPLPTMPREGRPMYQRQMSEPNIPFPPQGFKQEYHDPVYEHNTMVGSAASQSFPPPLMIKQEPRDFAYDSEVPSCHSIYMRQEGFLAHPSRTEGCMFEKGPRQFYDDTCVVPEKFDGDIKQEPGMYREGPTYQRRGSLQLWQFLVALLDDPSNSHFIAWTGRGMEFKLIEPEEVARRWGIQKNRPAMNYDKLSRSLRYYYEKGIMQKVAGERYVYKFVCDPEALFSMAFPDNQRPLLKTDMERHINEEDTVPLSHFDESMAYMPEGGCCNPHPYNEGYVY
Chain of ETV5 (P41161 whole entry): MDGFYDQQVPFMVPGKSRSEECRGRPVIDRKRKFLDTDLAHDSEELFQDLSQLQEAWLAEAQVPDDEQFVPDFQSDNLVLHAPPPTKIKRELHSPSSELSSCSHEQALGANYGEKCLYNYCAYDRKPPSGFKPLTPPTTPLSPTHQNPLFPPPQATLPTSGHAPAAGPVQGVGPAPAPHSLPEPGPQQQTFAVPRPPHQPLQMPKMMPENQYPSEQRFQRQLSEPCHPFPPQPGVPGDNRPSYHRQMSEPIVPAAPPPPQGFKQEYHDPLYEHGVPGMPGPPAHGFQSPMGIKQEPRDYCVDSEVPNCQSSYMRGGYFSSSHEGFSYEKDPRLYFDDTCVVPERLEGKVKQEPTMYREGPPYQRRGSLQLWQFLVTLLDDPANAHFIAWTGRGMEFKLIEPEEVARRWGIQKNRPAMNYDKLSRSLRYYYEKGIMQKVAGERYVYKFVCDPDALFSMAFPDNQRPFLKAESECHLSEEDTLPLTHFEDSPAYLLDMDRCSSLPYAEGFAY
Chain of HSF1 (Q00613 whole entry): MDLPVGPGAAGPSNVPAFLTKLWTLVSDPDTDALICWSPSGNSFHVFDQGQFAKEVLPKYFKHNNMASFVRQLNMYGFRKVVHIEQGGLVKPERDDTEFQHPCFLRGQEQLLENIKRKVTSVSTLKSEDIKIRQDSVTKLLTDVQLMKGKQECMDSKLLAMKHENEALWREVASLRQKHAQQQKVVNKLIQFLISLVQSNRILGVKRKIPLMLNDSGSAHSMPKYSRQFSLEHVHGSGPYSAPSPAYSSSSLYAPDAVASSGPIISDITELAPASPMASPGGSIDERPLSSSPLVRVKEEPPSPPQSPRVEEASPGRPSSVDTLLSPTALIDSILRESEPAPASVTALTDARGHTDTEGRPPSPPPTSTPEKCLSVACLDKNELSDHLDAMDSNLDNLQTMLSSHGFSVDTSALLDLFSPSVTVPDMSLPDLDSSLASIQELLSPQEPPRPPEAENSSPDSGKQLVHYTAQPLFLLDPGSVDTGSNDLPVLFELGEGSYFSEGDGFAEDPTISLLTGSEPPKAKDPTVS
Chain of ELF4 (Q99607 whole entry): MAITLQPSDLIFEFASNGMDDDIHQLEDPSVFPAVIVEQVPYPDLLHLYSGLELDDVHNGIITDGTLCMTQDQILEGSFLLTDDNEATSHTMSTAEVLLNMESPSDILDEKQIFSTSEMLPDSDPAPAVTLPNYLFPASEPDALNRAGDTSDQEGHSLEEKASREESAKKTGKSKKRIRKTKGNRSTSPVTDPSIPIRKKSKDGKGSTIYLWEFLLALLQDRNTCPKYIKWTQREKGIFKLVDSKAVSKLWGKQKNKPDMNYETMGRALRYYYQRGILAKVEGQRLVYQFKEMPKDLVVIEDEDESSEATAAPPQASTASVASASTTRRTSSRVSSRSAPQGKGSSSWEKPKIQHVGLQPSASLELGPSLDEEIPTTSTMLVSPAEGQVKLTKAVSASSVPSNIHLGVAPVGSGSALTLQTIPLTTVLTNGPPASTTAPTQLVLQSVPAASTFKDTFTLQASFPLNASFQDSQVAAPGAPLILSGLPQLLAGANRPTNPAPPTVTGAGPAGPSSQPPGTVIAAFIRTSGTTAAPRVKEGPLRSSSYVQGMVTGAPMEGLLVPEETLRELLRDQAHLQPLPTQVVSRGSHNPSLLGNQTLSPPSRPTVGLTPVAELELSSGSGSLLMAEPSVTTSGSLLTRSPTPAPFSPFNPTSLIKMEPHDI
Chain of ETV6 (P41212 whole entry): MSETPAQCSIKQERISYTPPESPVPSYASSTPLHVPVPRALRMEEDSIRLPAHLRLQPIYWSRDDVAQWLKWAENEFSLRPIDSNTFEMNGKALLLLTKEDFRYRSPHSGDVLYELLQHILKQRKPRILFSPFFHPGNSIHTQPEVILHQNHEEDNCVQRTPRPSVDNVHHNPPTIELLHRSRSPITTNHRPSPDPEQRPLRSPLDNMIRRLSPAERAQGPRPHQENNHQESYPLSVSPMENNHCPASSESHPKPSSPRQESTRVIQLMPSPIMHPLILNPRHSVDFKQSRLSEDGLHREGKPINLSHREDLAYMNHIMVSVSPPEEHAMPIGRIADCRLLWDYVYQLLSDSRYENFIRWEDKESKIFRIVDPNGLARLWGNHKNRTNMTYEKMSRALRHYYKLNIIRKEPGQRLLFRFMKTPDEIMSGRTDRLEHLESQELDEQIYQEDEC

Sequence	binding signal (FEV)	binding signal (ETV5)	binding signal (HSF1)	binding signal (SPIC)	binding signal (ELF4)	binding signal (ELK4)	binding signal (ETV2)	binding signal (ELF3)	binding signal (CRX)	binding signal (ETV1)	binding signal (ERF)	binding signal (ETV3L)	binding signal (ETS2)	binding signal (SPDEF)	binding signal (ETV7)	binding signal (ELF5)	binding signal (ETV3)	binding signal (ETV6)
TATAAG	1.05 fold enrichment (6-mer frequency, TF over GST control)	1.12 fold enrichment (6-mer frequency, TF over GST control)	1.51 fold enrichment (6-mer frequency, TF over GST control)	1.1 fold enrichment (6-mer frequency, TF over GST control)	1.15 fold enrichment (6-mer frequency, TF over GST control)	1.08 fold enrichment (6-mer frequency, TF over GST control)	1.22 fold enrichment (6-mer frequency, TF over GST control)	1.23 fold enrichment (6-mer frequency, TF over GST control)	2.08 fold enrichment (6-mer frequency, TF over GST control)	1.15 fold enrichment (6-mer frequency, TF over GST control)	1.2 fold enrichment (6-mer frequency, TF over GST control)	1.21 fold enrichment (6-mer frequency, TF over GST control)	1.17 fold enrichment (6-mer frequency, TF over GST control)	1.2 fold enrichment (6-mer frequency, TF over GST control)	1.18 fold enrichment (6-mer frequency, TF over GST control)	1.16 fold enrichment (6-mer frequency, TF over GST control)	1.15 fold enrichment (6-mer frequency, TF over GST control)	1.19 fold enrichment (6-mer frequency, TF over GST control)
TTATAA	1.16 fold enrichment (6-mer frequency, TF over GST control)	1.13 fold enrichment (6-mer frequency, TF over GST control)	1.79 fold enrichment (6-mer frequency, TF over GST control)	1.2 fold enrichment (6-mer frequency, TF over GST control)	1.11 fold enrichment (6-mer frequency, TF over GST control)	1.14 fold enrichment (6-mer frequency, TF over GST control)	1.12 fold enrichment (6-mer frequency, TF over GST control)	1.32 fold enrichment (6-mer frequency, TF over GST control)	2.9 fold enrichment (6-mer frequency, TF over GST control)	1.13 fold enrichment (6-mer frequency, TF over GST control)	1.15 fold enrichment (6-mer frequency, TF over GST control)	1.19 fold enrichment (6-mer frequency, TF over GST control)	1.2 fold enrichment (6-mer frequency, TF over GST control)	1.17 fold enrichment (6-mer frequency, TF over GST control)	1.21 fold enrichment (6-mer frequency, TF over GST control)	1.19 fold enrichment (6-mer frequency, TF over GST control)	1.16 fold enrichment (6-mer frequency, TF over GST control)	1.19 fold enrichment (6-mer frequency, TF over GST control)
